# In the supplement of paper PMC4466140:
# B1: unnamed (peptide)
# chain: QQNRPLPQLPNRNNR
# B2: unnamed (peptide)
# chain: NHSRSLFSLPGNQQS
# B3: unnamed (peptide)
# chain: RRTRLRPPTPLSQLL
# B4: unnamed (peptide)
# chain: LYKRKPILLPDPKPL
# Target: AgAbp1
# Test: SPOT peptide array binding signal intensity (averaged, normalized) (arbitrary units (background-subtracted, floor 0; scale differs between SH3 domains)); higher = stronger binding of the SH3 domain to the peptide
# Experimental: (§1)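 GST-tagged SH3 domains from S. cerevisiae (Sc), A. gossypii (Ag), C. albicans (Ca) and S. pombe (Sp) were incubated at 10 ug/ml overnight at 4 C on cellulose SPOT membranes carrying 292 synthetic 15-mer peptides mined from the S. cerevisiae proteome (cysteines replaced by serines). Binding was detected with anti-GST antibody, HRP secondary and chemiluminescence, quantified with Genespotter, and reported as normalized spot intensities averaged over biological replicates.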
row,Binder,SPOT peptide array binding signal intensity
1,B1,30
2,B2,31
3,B4,30.5

# Target: AgBbc1
# Test: as above
# Experimental: as §1
row,Binder,SPOT peptide array binding signal intensity
1,B1,585
2,B2,21.5
3,B4,≤ 0

# Target: AgBem1-D1
# Test: as above
# Experimental: as §1
row,Binder,SPOT peptide array binding signal intensity
1,B1,98.5
2,B2,96.5
3,B4,≤ 0

# Target: AgBzz1-D1
# Test: as above
# Experimental: as §1
row,Binder,SPOT peptide array binding signal intensity
1,B1,73
2,B2,38
3,B4,44

# Target: AgBzz1-D2
# Test: as above
# Experimental: as §1
row,Binder,SPOT peptide array binding signal intensity
1,B1,80
2,B2,20.5
3,B4,70

# Target: AgCyk3
# Test: as above
# Experimental: as §1
row,Binder,SPOT peptide array binding signal intensity
1,B1,102
2,B2,1
3,B4,≤ 0

# Target: AgFus1
# Test: as above
# Experimental: as §1
row,Binder,SPOT peptide array binding signal intensity
1,B1,17
2,B2,786
3,B4,≤ 0

# Target: AgHof1
# Test: as above
# Experimental: as §1
row,Binder,SPOT peptide array binding signal intensity
1,B1,938
2,B2,58.8
3,B4,11

# Target: AgHse1
# Test: as above
# Experimental: as §1
row,Binder,SPOT peptide array binding signal intensity
1,B1,29
2,B2,2350
3,B4,93

# Target: AgLsb1
# Test: as above
# Experimental: as §1
row,Binder,SPOT peptide array binding signal intensity
1,B1,148
2,B2,246
3,B4,208

# Target: AgLsb4
# Test: as above
# Experimental: as §1
row,Binder,SPOT peptide array binding signal intensity
1,B1,1970
2,B2,45
3,B4,1.5

# Target: AgMyo5
# Test: as above
# Experimental: as §1
row,Binder,SPOT peptide array binding signal intensity
1,B1,≤ 0
2,B2,44.5
3,B4,≤ 0

# Target: AgNbp2
# Test: as above
# Experimental: as §1
row,Binder,SPOT peptide array binding signal intensity
1,B1,0.5
2,B2,44
3,B4,4.5

# Target: AgRvs167
# Test: as above
# Experimental: as §1
row,Binder,SPOT peptide array binding signal intensity
1,B1,797
2,B2,14
3,B4,≤ 0

# Target: AgSho1
# Test: as above
# Experimental: as §1
row,Binder,SPOT peptide array binding signal intensity
1,B1,2750
2,B2,64
3,B4,≤ 0

# Target: AgSla1-D1-D2
# Test: as above
# Experimental: as §1
row,Binder,SPOT peptide array binding signal intensity
1,B1,1
2,B2,58.5
3,B4,29

# Target: AgSla1-D3
# Test: as above
# Experimental: as §1
row,Binder,SPOT peptide array binding signal intensity
1,B1,≤ 0
2,B2,13.5
3,B4,9

# Target: CaAbp1-D1
# Test: as above
# Experimental: as §1
row,Binder,SPOT peptide array binding signal intensity
1,B1,32
2,B2,266
3,B4,292

# Target: CaAbp1-D2
# Test: as above
# Experimental: as §1
row,Binder,SPOT peptide array binding signal intensity
1,B1,6
2,B2,430
3,B4,140

# Target: CaBbc1
# Test: as above
# Experimental: as §1
row,Binder,SPOT peptide array binding signal intensity
1,B1,1000
2,B2,111
3,B4,16.5

# Target: CaBem1-D1
# Test: as above
# Experimental: as §1
row,Binder,SPOT peptide array binding signal intensity
1,B1,26.5
2,B2,27
3,B4,≤ 0

# Target: CaBzz1-D1
# Test: as above
# Experimental: as §1
row,Binder,SPOT peptide array binding signal intensity
1,B1,132
2,B2,5.5
3,B4,150

# Target: CaBzz1-D2
# Test: as above
# Experimental: as §1
row,Binder,SPOT peptide array binding signal intensity
1,B1,90.5
2,B2,31
3,B4,40.8

# Target: CaCyk3
# Test: as above
# Experimental: as §1
row,Binder,SPOT peptide array binding signal intensity
1,B1,35
2,B2,1.5
3,B4,4

# Target: CaFus1
# Test: as above
# Experimental: as §1
row,Binder,SPOT peptide array binding signal intensity
1,B1,74
2,B2,1930
3,B4,39

# Target: CaHof1
# Test: as above
# Experimental: as §1
row,Binder,SPOT peptide array binding signal intensity
1,B1,17
2,B2,0.25
3,B4,0.75

# Target: CaHse1
# Test: as above
# Experimental: as §1
row,Binder,SPOT peptide array binding signal intensity
1,B1,49.2
2,B2,296
3,B4,≤ 0

# Target: CaLsb1
# Test: as above
# Experimental: as §1
row,Binder,SPOT peptide array binding signal intensity
1,B1,1.5
2,B2,2
3,B4,228

# Target: CaLsb4
# Test: as above
# Experimental: as §1
row,Binder,SPOT peptide array binding signal intensity
1,B1,4700
2,B2,≤ 0
3,B4,≤ 0

# Target: CaMyo5
# Test: as above
# Experimental: as §1
row,Binder,SPOT peptide array binding signal intensity
1,B1,4
2,B2,85.2
3,B4,≤ 0

# Target: CaNbp2
# Test: as above
# Experimental: as §1
row,Binder,SPOT peptide array binding signal intensity
1,B2,358
2,B4,33

# Target: CaRvs167
# Test: as above
# Experimental: as §1
row,Binder,SPOT peptide array binding signal intensity
1,B2,54.7
2,B4,7.67

# Target: CaRvs167-3
# Test: as above
# Experimental: as §1
row,Binder,SPOT peptide array binding signal intensity
1,B2,70.5
2,B4,1.75

# Target: CaSho1
# Test: as above
# Experimental: as §1
row,Binder,SPOT peptide array binding signal intensity
1,B2,838
2,B4,≤ 0

# Target: CaSla1-D1-D2
# Test: as above
# Experimental: as §1
row,Binder,SPOT peptide array binding signal intensity
1,B2,25.5
2,B4,50

# Target: CaSla1-D3
# Test: as above
# Experimental: as §1
row,Binder,SPOT peptide array binding signal intensity
1,B2,23.8
2,B4,≤ 0

# Target: ScAbp1
# Test: as above
# Experimental: as §1
row,Binder,SPOT peptide array binding signal intensity
1,B2,48
2,B4,38

# Target: ScBbc1
# Test: as above
# Experimental: as §1
row,Binder,SPOT peptide array binding signal intensity
1,B2,0.75
2,B4,2

# Target: ScBem1-D1
# Test: as above
# Experimental: as §1
row,Binder,SPOT peptide array binding signal intensity
1,B2,6.5
2,B4,3

# Target: ScBzz1-D1
# Test: as above
# Experimental: as §1
row,Binder,SPOT peptide array binding signal intensity
1,B2,10
2,B4,20.5

# Target: ScBzz1-D2
# Test: as above
# Experimental: as §1
row,Binder,SPOT peptide array binding signal intensity
1,B2,10.5
2,B4,15.5

# Target: ScCyk3
# Test: as above
# Experimental: as §1
row,Binder,SPOT peptide array binding signal intensity
1,B2,29.5
2,B4,≤ 0

# Target: ScFus1
# Test: as above
# Experimental: as §1
row,Binder,SPOT peptide array binding signal intensity
1,B2,595
2,B4,≤ 0

# Target: ScHof1
# Test: as above
# Experimental: as §1
row,Binder,SPOT peptide array binding signal intensity
1,B2,3.5
2,B4,≤ 0

# Target: ScHse1
# Test: as above
# Experimental: as §1
row,Binder,SPOT peptide array binding signal intensity
1,B2,2940
2,B4,267

# Target: ScLsb1
# Test: as above
# Experimental: as §1
row,Binder,SPOT peptide array binding signal intensity
1,B2,2.75
2,B4,162

# Target: ScLsb2
# Test: as above
# Experimental: as §1
row,Binder,SPOT peptide array binding signal intensity
1,B2,7
2,B4,838

# Target: ScLsb3
# Test: as above
# Experimental: as §1
row,Binder,SPOT peptide array binding signal intensity
1,B2,4
2,B4,7

# Target: ScLsb4
# Test: as above
# Experimental: as §1
row,Binder,SPOT peptide array binding signal intensity
1,B2,≤ 0
2,B4,≤ 0

# Target: ScMyo3
# Test: as above
# Experimental: as §1
row,Binder,SPOT peptide array binding signal intensity
1,B2,29.5
2,B4,≤ 0

# Target: ScMyo5
# Test: as above
# Experimental: as §1
row,Binder,SPOT peptide array binding signal intensity
1,B2,67.2
2,B4,0.5

# Target: ScNbp2
# Test: as above
# Experimental: as §1
row,Binder,SPOT peptide array binding signal intensity
1,B2,104
2,B4,14.5

# Target: ScPex13
# Test: as above
# Experimental: as §1
row,Binder,SPOT peptide array binding signal intensity
1,B2,≤ 0
2,B4,≤ 0

# Target: ScRvs167
# Test: as above
# Experimental: as §1
row,Binder,SPOT peptide array binding signal intensity
1,B2,17
2,B4,16.7

# Target: ScSho1
# Test: as above
# Experimental: as §1
row,Binder,SPOT peptide array binding signal intensity
1,B2,1120
2,B4,62.5

# Target: ScSla1-D1-D2
# Test: as above
# Experimental: as §1
row,Binder,SPOT peptide array binding signal intensity
1,B2,90.5
2,B4,135

# Target: ScSla1-D3
# Test: as above
# Experimental: as §1
row,Binder,SPOT peptide array binding signal intensity
1,B2,2.25
2,B4,5

# Target: SpAbp1-D1
# Test: as above
# Experimental: as §1
row,Binder,SPOT peptide array binding signal intensity
1,B2,196
2,B4,29

# Target: SpBbc1
# Test: as above
# Experimental: as §1
row,Binder,SPOT peptide array binding signal intensity
1,B2,5.5
2,B4,≤ 0

# Target: SpBzz1-D1
# Test: as above
# Experimental: as §1
row,Binder,SPOT peptide array binding signal intensity
1,B2,28
2,B4,188

# Target: SpBzz1-D2
# Test: as above
# Experimental: as §1
row,Binder,SPOT peptide array binding signal intensity
1,B2,2.5
2,B3,≤ 0
3,B4,0.5

# Target: SpCyk3
# Test: as above
# Experimental: as §1
row,Binder,SPOT peptide array binding signal intensity
1,B2,≤ 0
2,B3,4
3,B4,≤ 0

# Target: SpHof1
# Test: as above
# Experimental: as §1
row,Binder,SPOT peptide array binding signal intensity
1,B2,176
2,B3,406
3,B4,6.25

# Target: SpHof1-2
# Test: as above
# Experimental: as §1
row,Binder,SPOT peptide array binding signal intensity
1,B2,10.8
2,B3,61.6
3,B4,7.5

# Target: SpHof1-3
# Test: as above
# Experimental: as §1
row,Binder,SPOT peptide array binding signal intensity
1,B2,992
2,B3,610
3,B4,83

# Target: SpHse1
# Test: as above
# Experimental: as §1
row,Binder,SPOT peptide array binding signal intensity
1,B2,1960
2,B3,460
3,B4,4

# Target: SpLsb1
# Test: as above
# Experimental: as §1
row,Binder,SPOT peptide array binding signal intensity
1,B2,27.5
2,B3,87.8
3,B4,19.8

# Target: SpLsb4
# Test: as above
# Experimental: as §1
row,Binder,SPOT peptide array binding signal intensity
1,B2,20
2,B3,615
3,B4,≤ 0

# Target: SpMyo1
# Test: as above
# Experimental: as §1
row,Binder,SPOT peptide array binding signal intensity
1,B2,72.5
2,B3,12.1
3,B4,≤ 0

# Target: SpNbp2
# Test: as above
# Experimental: as §1
row,Binder,SPOT peptide array binding signal intensity
1,B2,125
2,B3,184
3,B4,5.5

# Target: SpPex13
# Test: as above
# Experimental: as §1
row,Binder,SPOT peptide array binding signal intensity
1,B2,7
2,B3,12.8
3,B4,≤ 0

# Target: SpRvs167
# Test: as above
# Experimental: as §1
row,Binder,SPOT peptide array binding signal intensity
1,B2,75
2,B3,24.8
3,B4,12.3

# Target: SpSla1-D1-D2
# Test: as above
# Experimental: as §1
row,Binder,SPOT peptide array binding signal intensity
1,B2,3
2,B3,53
3,B4,≤ 0

# Target: SpSla1-D3
# Test: as above
# Experimental: as §1
row,Binder,SPOT peptide array binding signal intensity
1,B2,13.5
2,B3,8
3,B4,≤ 0
